38 compounds from PubChem BioAssay (Tox21) can be followed below.

Records with an inconclusive call do not appear. A call without a number means that no potency is given here. Activity calls are given as the source filed them. Unless noted, the call rests on the fitted dose curve.

The nature of the first assay: qHTS assay to identify small molecule agonists of the hypoxia (HIF-1) signaling pathway (AID 1224846; active means well fitted activation curve with a large enough effect in the signal ratio in the repeat runs, not every such curve was filed as active; the % refers to the signal ratio). The note with it: HRE-bla ME-180 cells, beta-lactamase ratio, 17 h; series mostly up to 76.8 µM. A digest of the protocol:
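Steps: seed ME-180 HRE-bla cells (2,000/well, 0.5% dialyzed FBS); incubate 5 hrs at 37C; pin-transfer compounds or DMSO; incubate 17 hrs; add LiveBLAzer B/G substrate CCF4-AM; measure reporter activation by FRET.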
`C=C(C)C(=O)OCCOCCOC(=O)C(=C)C`: the result was inactive.
Same read-out and setting: for `CC(C)(c1ccccc1)c1ccccc1` the value was “inactive”.
With `c1ccc(C[n+]2cccc3ccccc32)cc1`, the result was inactive.
As to `CCC1CO1` (stereo not drawn), the outcome was inactive.
`Cc1cscn1`: the result was inactive.
In the case of `CC1(C)S[C@@H]2[C@H](NC(=O)C(c3ccccc3)S(=O)(=O)O)C(=O)N2[C@H]1C(=O)O` (stereo partly drawn), the result was inactive.
Still for that read-out and setting: for `CC(=O)Oc1ccc([N+](=O)[O-])cc1CCl` the value was “inactive”; for `O=C(/C=C/c1ccc(O)c(O)c1)O[C@@H]1C[C@@](OC(=O)/C=C/c2ccc(O)c(O)c2)(C(=O)O)C[C@@H](O)[C@@H]1O`, “inactive”; for `O[C@@H]1CO[C@H]2[C@@H]1OC[C@@H]2O`, “inactive”.
As to `O=c1[nH]ncc2ccccc12`, the outcome was inactive.
With `C=C/C(C)=C/C/C=C(\C)CCC=C(C)C`, the outcome was inactive.
Still for that read-out and setting: with `CCOC(=O)c1ccc(C#Cc2ccc3c(c2)C(C)(C)CCS3)nc1` the entry was “inactive”; with `CCCCCCCCN`, “inactive”.
Regarding `CC1CC(C)C(=O)C1=O` (stereo not drawn), the result was inactive.
On the same count and under the same terms, for `COC(=O)CCS` the value was “inactive”; for `CCC(OCCCOC)OC(C)=O` (stereo not drawn), “inactive”; for `CO[C@]1(NC(=O)CSC(F)F)C(=O)N2C(C(=O)O)=C(CSc3nnnn3CCO)CO[C@H]21`, “inactive”.
On to `CCCCCCC(C)(C)C(=O)O`, for which the result was inactive.
`O=C1CCCCCCCCCCOCCCCO1`: the result was inactive.
Regarding `CCOc1ccccc1O[C@H](c1ccccc1)[C@H]1CNCCO1`, the outcome was inactive.
As for `Cc1[nH]cnc1CN1CCc2c(c3ccccc3n2C)C1=O`, the result was inactive.
Same read-out and setting: with `CCCCCCCC/C=C\CCCCCCCCCCCC(=O)O` the entry was “inactive”.
In the case of `Oc1cc2c(cc1O)[C@H]1c3ccc(O)c(O)c3OC[C@@]1(O)C2`, the outcome was inactive.
On the same count and under the same terms, with `O=C(OC(=O)c1ccccc1)c1ccccc1` the entry was “inactive”; with `Brc1cc(Br)c(Oc2cc(Br)c(Br)cc2Br)cc1Br`, “inactive”; with `NNC(=O)CP(=O)(c1ccccc1)c1ccccc1`, “inactive”.
Regarding `C=C(C)CCCC(C)CCO` (stereo not drawn), the result was inactive.
Still for that read-out and setting: with `Nc1ccc(N=Nc2ccccc2)c(N)c1` the entry was “inactive”.
Same read-out and setting: for `COC(=O)CS` the value was “inactive”; for `NCCNCCO`, “inactive”.

A short description of the next assay: qHTS assay to identify small molecule agonists of H2AX - cell viability counter screen (AID 1224847). Further: nearly all actives have a fitted effect of over 30% in size. Further: potency means the concentration at half of the fitted maximal effect. The note with it: CHO-K1 viability, CellTiter-Glo luminescence, 3 h; series mostly up to 154 µM. In a few lines:
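Compounds tested at 15 concentrations were incubated 3 hr at 37C with wild-type CHO-K1 cells; cellular ATP-based luminescence (CellTiter-Glo) indicated viability.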
For the compound `Cc1ccc(Cl)c(Nc2ccccc2C(=O)O)c1Cl`, the Potency result was “inactive”.
The same measure, in the same setting: for `C=C(C)C(=O)OCCOCCOC(=O)C(=C)C` the value was “inactive”; for `CC(C)(c1ccccc1)c1ccccc1`, “inactive”; for `c1ccc(C[n+]2cccc3ccccc32)cc1`, “inactive”.
Still for that read-out and setting: with `Cc1cscn1` the entry was “inactive”; with `CC1(C)S[C@@H]2[C@H](NC(=O)C(c3ccccc3)S(=O)(=O)O)C(=O)N2[C@H]1C(=O)O` (stereo partly drawn), “inactive”.
Still for that read-out and setting: for `CC(=O)Oc1ccc([N+](=O)[O-])cc1CCl` the value was “inactive”; for `CCCCCCCCCCCCCCN(CCO)CCO`, 89.8 µM (active).
With `O[C@@H]1CO[C@H]2[C@@H]1OC[C@@H]2O`, the Potency entry was “inactive”.
Same read-out and setting: with `O=c1[nH]ncc2ccccc12` the entry was “inactive”.
Regarding `C=C/C(C)=C/C/C=C(\C)CCC=C(C)C`, the Potency entry was “inactive”.
Still for that read-out and setting: for `CC1CC(C)C(=O)C1=O` (stereo not drawn) the value was “inactive”; for `COC(=O)CCS`, “inactive”.
Still for that read-out and setting: with `CCC(OCCCOC)OC(C)=O` (stereo not drawn) the entry was “inactive”; with `CO[C@]1(NC(=O)CSC(F)F)C(=O)N2C(C(=O)O)=C(CSc3nnnn3CCO)CO[C@H]21`, “inactive”.
On the same count and under the same terms, with `O=C1CCCCCCCCCCOCCCCO1` the entry was “inactive”; with `CCn1cc(C(=O)O)c(=O)c2cc(F)c(N3CCNCC3)cc21`, “inactive”; with `CCOc1ccccc1O[C@H](c1ccccc1)[C@H]1CNCCO1`, “inactive”.
For `CCCCCCCC/C=C\CCCCCCCCCCCC(=O)O`, the Potency result is “inactive”.
On the same count and under the same terms, with `Brc1cc(Br)c(Oc2cc(Br)c(Br)cc2Br)cc1Br` the entry was “inactive”; with `CCN(CC)CCNC(=O)COc1ccc(OC)cc1`, “inactive”; with `NNC(=O)CP(=O)(c1ccccc1)c1ccccc1`, “inactive”.
Same read-out and setting: for `C=C(C)CCCC(C)CCO` (stereo not drawn) the value was “inactive”.
As to `O=C(O)CCC(=O)C(=O)O`, the Potency entry is “inactive”.
For `Nc1ccc(N=Nc2ccccc2)c(N)c1`, the Potency is 98.6 µM (active).
With `COC(=O)CS`, the Potency result is “inactive”.
On the same count and under the same terms, with `CC(=O)OCC[N+](C)(C)C` the entry was “inactive”.
The same measure, in the same setting: for `NCCNCCO` the value was “inactive”.

The next assay in a line: qHTS assay to identify small molecule antagonists of the estrogen related receptor (ERR) signaling pathway from Tox21 library (AID 1224848; active means well fitted inhibition curve with a large enough effect in the repeat runs; further: nearly all actives have a fitted effect of over 50% in size; further: potency means the concentration at half of the fitted maximal effect). The note with it: ERR reporter cell line, luciferase antagonist mode, 18 h; series mostly up to 92.4 µM. In a few lines: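 Screening used an ERR reporter line supplied by NTP, exposed for 18 h at 37 C to library compounds delivered in DMSO. Signal was luciferase luminescence developed with ONE-Glo at room temperature for 30 min.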
In the case of `C=C(C)C(=O)OCCOCCOC(=O)C(=C)C`, the Potency result was “inactive”.
Still for that read-out and setting: with `c1ccc(C[n+]2cccc3ccccc32)cc1` the figure was 48.6 µM (active); with `CC1(C)[C@@H](OC(=O)CCC(=O)O)CC[C@]2(C)[C@H]3C(=O)C=C4[C@@H]5C[C@@](C)(C(=O)O)CC[C@]5(C)CC[C@@]4(C)[C@]3(C)CC[C@@H]12`, “inactive”; with `CC(=O)Oc1ccc([N+](=O)[O-])cc1CCl`, “inactive”.
With `CCCCCCCCCCCCCCN(CCO)CCO`, the Potency is 61.1 µM (active).
Still for that read-out and setting: for `Cc1ccc2c(Br)cc(Br)c(O)c2n1` the value was 8.41 µM (active); for `Cc1[nH]cnc1CN1CCc2c(c3ccccc3n2C)C1=O`, “inactive”; for `Oc1cc2c(cc1O)[C@H]1c3ccc(O)c(O)c3OC[C@@]1(O)C2`, 49.2 µM (active).
Take `NCCNCCO`: the Potency result is “inactive”.

The next assay can be described thus: qHTS assay to identify small molecule agonists of the estrogen related receptor (ERR) signaling pathway from Tox21 library (AID 1224849). Further: nearly all actives have a fitted effect of over 15% in size. The note with it: ERR reporter cell line, ONE-Glo luciferase, 18 h; at 92.4 µM (top of the series) unless noted. In a few lines:
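Agonist signal is luciferase luminescence from an ERR reporter cell line treated 18 h at 37 C with DMSO-dissolved compounds, read 30 min after ONE-Glo addition at room temperature.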
Take `C=C(C)C(=O)OCCOCCOC(=O)C(=C)C`: the activity change, positive = activation is 6.4% (inactive).
Regarding `c1ccc(C[n+]2cccc3ccccc32)cc1`, the activity change, positive = activation is -48.3% (inactive).
`CC1(C)[C@@H](OC(=O)CCC(=O)O)CC[C@]2(C)[C@H]3C(=O)C=C4[C@@H]5C[C@@](C)(C(=O)O)CC[C@]5(C)CC[C@@]4(C)[C@]3(C)CC[C@@H]12`: the activity change, positive = activation is 1.84% [at 42.5 µM] (inactive).
Still for that read-out and setting: for `CC(=O)Oc1ccc([N+](=O)[O-])cc1CCl` the value was -12.3% (inactive); for `CCCCCCCCCCCCCCN(CCO)CCO`, -78.9% (inactive).
Same read-out and setting: with `C=C/C(C)=C/C/C=C(\C)CCC=C(C)C` the figure was -20.3% (inactive); with `Cc1ccc2c(Br)cc(Br)c(O)c2n1`, -65.3% [at 42.5 µM] (inactive); with `CCCCCCC(C)(C)C(=O)O`, -23% (inactive).
In the case of `Cc1[nH]cnc1CN1CCc2c(c3ccccc3n2C)C1=O`, the activity change, positive = activation was -18.3% [at 42.5 µM] (inactive).
Turning to `Oc1cc2c(cc1O)[C@H]1c3ccc(O)c(O)c3OC[C@@]1(O)C2`, the activity change, positive = activation was -31.7% (inactive).
Consider `NCCNCCO`, for which the activity change, positive = activation is 0.838% (inactive).
